Experimental data from PubChem BioAssay (NCI).
About 83,000 compounds went through this panel and 20% of them were active in at least one assay; those are over-represented in the sample as a whole.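 A percent growth of 40 corresponds to 60% growth inhibition; 0 means no net growth; -100 means all cells died. Active threshold: below 10.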 A number with no mark means an inactive call. Active and inactive are the calls of the source.

Tests used:
Assay in all cases: NCI-60 one-dose screen, 48 h (100 = growth as untreated, 0 = no growth, -100 = all killed)
Conditions in all cases: 10 µM unless noted
NCI-H23 lung = tested on: NCI-H23 lung
NCI-H226 lung = tested on: NCI-H226 lung
NCI-H322M lung = tested on: NCI-H322M lung
HOP-62 NSCLC = tested on: HOP-62 NSCLC
NCI-H460 lung = tested on: NCI-H460 lung
NCI-H522 lung = tested on: NCI-H522 lung
A549/ATCC NSCLC = tested on: A549/ATCC NSCLC
786-0 renal = tested on: 786-0 renal
COLO 205 colon = tested on: COLO 205 colon
DU-145 prostate = tested on: DU-145 prostate
K-562 leukemia = tested on: K-562 leukemia
MALME-3M melanoma = tested on: MALME-3M melanoma
MDA-MB-231 breast = tested on: MDA-MB-231 breast
RXF 393 renal = tested on: RXF 393 renal
SF-268 CNS = tested on: SF-268 CNS
SF-295 CNS = tested on: SF-295 CNS
SF-539 CNS = tested on: SF-539 CNS
UACC-257 melanoma = tested on: UACC-257 melanoma
M14 melanoma = tested on: M14 melanoma
HCT-15 colon = tested on: HCT-15 colon

Compound	growth (NCI-H23 lung)	growth (NCI-H226 lung)	growth (NCI-H322M lung)	growth (HOP-62 NSCLC)	growth (NCI-H460 lung)	growth (NCI-H522 lung)	growth (A549/ATCC NSCLC)	growth (786-0 renal)	growth (COLO 205 colon)	growth (DU-145 prostate)	growth (K-562 leukemia)	growth (MALME-3M melanoma)	growth (MDA-MB-231 breast)	growth (RXF 393 renal)	growth (SF-268 CNS)	growth (SF-295 CNS)	growth (SF-539 CNS)	growth (UACC-257 melanoma)	growth (M14 melanoma)	growth (HCT-15 colon)
Clc1ccc(CCC(Cn2ccnc2)Sc2c(Cl)cccc2Cl)cc1 (stereo not given)	42.5%	90.6%	81.3%	83%	47.3%	20.3%	61.2%	56.4%	57.7%	94.2%	30.5%	60.3%	55.5%	67.4%	87.1%	43.4%	91.5%	83.4%	54.9%	34%
COc1cc(C2C=C(c3ccc(C)cc3)Nc3nc(SC)[nH]c(=O)c32)ccc1Oc1ccnc2cc(Cl)ccc12 (stereo not given)	80.7%	79.7%	84%	113%	70.2%	75%	63.1%	85.1%	101%	64.5%	75.6%	80.1%	73.6%	83.4%	59.6%	70.1%	100%	62.7%	85.1%	64%
O=C1CC(C(F)(F)F)=NN1C(=O)c1nn(-c2ccc(Cl)cc2)cc1O	101%	79.8%	15.6%	70.2%	71.2%	89.9%	91.2%	97.7%	125%	83.6%	96.7%	146%	81.9%	78.1%	56.7%	81.3%	82.7%	111%	88.4%	69.9%
Cc1ccc(C(C)C)cc1NC(=O)Nc1ccc([N+](=O)[O-])cc1	-32.8% (active)	27.3%	43.2%	-0.0828% (active)	-1.38% (active)	-19.8% (active)	9.96% (active)	8.79% (active)	-35.4% (active)	12.2%	18.2%	6.64% (active)	35.6%	90.8%	29.9%	4.2% (active)	29%	-5.55% (active)	22.3%	10.7%
CO[C@H]1CC(O[C@@H]2/C(C)=C/C[C@@H]3C[C@@H](C[C@]4(CC[C@H](C)[C@@H](C5CCCCC5)O4)O3)OC(=O)[C@@H]3C=C(C)/C(=N/O)[C@H]4OC/C(=C\C=C\[C@@H]2C)[C@]43O)O[C@@H](C)C1O (stereo not given in full)	-76.2% (active)	-84.2% (active)	-78% (active)	-88.8% (active)	-82.3% (active)	-73.4% (active)	-82.9% (active)	-91.1% (active)	-79.4% (active)	-96.1% (active)	-36.7% (active)	-46.3% (active)	-89% (active)	-97.2% (active)	-92.2% (active)	-89.5% (active)	-68.8% (active)	-81.6% (active)	-81.4% (active)	-75.1% (active)
CC(C)[O-].CC(C)[O-].CN(CCN(C)Cc1cc(F)cc(F)c1[O-])Cc1cc(F)cc(F)c1[O-].[Ti+4]	6.91% (active)	25.6%	0.494% (active)	-5.62% (active)	-27.8% (active)	-32.3% (active)	2.03% (active)	19.1%	1.34% (active)	17.7%	8.81% (active)	-55.4% (active)	11%	-79.1% (active)	6.13% (active)	-9.78% (active)	-0.0224% (active)	17.1%	-41.9% (active)	15.5%
O=C1C(=O)c2ccc(Br)cc2-c2cc(Br)ccc21	42%	88.6%	91.2%	76.3%	78.8%	0.737% (active)	89.7%	50.9%	119%	68.4%	4.69% (active)	70.4%	-23.4% (active)	26.1%	22.4%	78.1%	117%	76.8%	68%	50.2%
Clc1ncn[nH]1	106%	102%	98.4%	98.6%	111%	94.9%	98.1%	103%	104%	110%	105%	103%	112%	102%	104%	78.6%	99.8%	95%	105%	98.6%
COc1cc(NC(=O)c2cc3ccccc3cc2O)c(OC)cc1Cl	-19.3% (active)	13.5%	-3.14% (active)	-29.6% (active)	3.33% (active)	-30.1% (active)	5.74% (active)	-5.13% (active)	41.6%	25.6%	-2.3% (active)	-23.7% (active)	18.5%	20.9%	27.3%	8.57% (active)	7.7% (active)	-22.2% (active)	4.56% (active)	13.8%
c1ccc2cc(C[n+]3ccn(CCCCCCCn4cc[n+](Cc5ccc6ccccc6c5)c4)c3)ccc2c1	14.4%	59.5%	58.6%	32.6%	14.6%	5.87% (active)	26.7%	95.8%	20%	49.2%	19.1%	-9.13% (active)	49%	74%	34.4%	21.6%	33.4%	15.8%	47.1%	82.6%
Oc1ccc(-c2nn(-c3ccccc3)cc2-c2nc3ccccc3s2)cc1	89.6%	85.9%	97.3%	104%	91.3%	101%	91.2%	105%	106%	106%	78.6%	98.8%	81.5%	104%	97.3%	106%	102%	107%	101%	81.6%
Cc1ccc(C(O)C2=CC(=O)c3ccccc3C2=O)cc1 (stereo not given)	89.2%	94.9%	99.3%	104%	98.4%	95.7%	102%	110%	107%	111%	112%	107%	71.1%	109%	107%	97.6%	95.3%	102%	95.7%	93.3%
CC(=O)Oc1c(C)c(OC(C)=O)c2c(c1C(C)=O)OC1CC(=O)C(C(C)=O)=C(O)C21C (stereo not given)	90.9%	104%	105%	89.2%	94.9%	91.1%	99%	94.8%	118%	112%	73.3%	96.9%	106%	132%	122%	92%	98.6%	115%	96%	94.8%
CCCCCCCCSc1ncnc2c1ncn2CO	50.8%	58.5%	140%	82.7%	86.6%	66.4%	102%	85.5%	104%	90.9%	73.7%	118%	98.2%	55.2%	97.6%	67.7%	86.3%	81.6%	97.7%	97.1%
CCC1=C(c2ccc(OC)cc2)C(C)(C)Oc2cc(O)c(CN3CCCC3)cc21	68.1%	97.6%	92%	71.4%	86.6%	41.5%	85.1%	59%	65.9%	93.8%	19.7%	77.2%	95.8%	79.9%	88.4%	51%	76.8%	72%	62.1%	82.2%
COc1ccc(C(=O)Nc2nc(-c3ccc(Cl)cc3)cs2)cc1	114%	95.6%	86.8%	90.8%	105%	105%	100%	108%	102%	111%	104%	111%	105%	97.1%	105%	97.5%	93%	98.5%	113%	94.9%
